Laboratory results reported in PubChem BioAssay (EPA / NIEHS).
Activity calls are given as the source filed them. How the source made its calls: active means hit-call score of the fitted dose curve at least 0.9, where 1 is the maximum; inactive means score below 0.9.

Key:
Details in all cases: mRNA level, 48 h; actives raise or lower the signal
Caspase-3 (Homo sapiens) = Caspase-3 (Homo sapiens) (UniProt P42574); test: LTEA_HepaRG_CASP3: Life Technologies and Expression Analysis (LTEA) Assay for cysteine-aspartic acid protease (CASP3) using HepaRG (AID 2283477)
Caspase-3 (Homo sapiens), sequence (P42574 whole entry, looked up): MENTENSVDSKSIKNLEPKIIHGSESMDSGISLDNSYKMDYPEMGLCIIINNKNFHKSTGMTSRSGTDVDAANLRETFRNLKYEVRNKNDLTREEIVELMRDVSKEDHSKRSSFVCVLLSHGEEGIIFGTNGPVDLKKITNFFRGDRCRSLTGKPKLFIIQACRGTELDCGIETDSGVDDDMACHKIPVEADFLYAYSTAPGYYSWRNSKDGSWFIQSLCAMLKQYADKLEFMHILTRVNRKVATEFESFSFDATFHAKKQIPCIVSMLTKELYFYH
Method in brief: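 In HepaRG liver cells dosed for 48 h at up to 100 uM (eight-point, duplicate), CASP3 expression changes are scored by qRT-PCR. Activity is fitted in both directions with 0.5% DMSO as baseline.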

[1] = read-out: Cytochrome P450 (CYP24A1), CYP24A1 (gene 1591); test: LTEA_HepaRG_CYP24A1: Life Technologies and Expression Analysis (LTEA) Assay for Cytochrome P450 (CYP24A1) using HepaRG (AID 2283478)
Method in brief: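 Human liver HepaRG cultures receive each chemical for 48 h across an eight-point half-log series topping at 100 uM in 0.5% DMSO. Induction or suppression of CYP24A1 mRNA is scored relative to vehicle after housekeeping-gene normalization.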

[2] = read-out: Cytochrome P450 (CYP1A2), CYP1A2 (gene 1544); test: LTEA_HepaRG_CYP1A2: Life Technologies and Expression Analysis (LTEA) Assay for Cytochrome P450 (CYP1A2) using HepaRG (AID 2283479)
Method in brief: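 Assesses CYP1A2 mRNA in human HepaRG liver cells after 48 h chemical exposure at up to 100 uM. Values come from qRT-PCR with bidirectional curve fitting relative to DMSO.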

[3] = read-out: cysteine-aspartic acid protease (CASP8), CASP8 (gene 841); test: LTEA_HepaRG_CASP8: Life Technologies and Expression Analysis (LTEA) Assay for cysteine-aspartic acid protease (CASP8) using HepaRG (AID 2283480)
Method in brief: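 CASP8 transcript measured by TaqMan qRT-PCR with ACTB/GAPDH/POLR2A normalization, after 48 h chemical exposure of HepaRG cells in serum-free induction medium. Eight concentrations, top 100 uM, half-log steps, 0.5% DMSO vehicle; fits in both directions versus DMSO.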

[4] = read-out: Cytochrome P450 2C19 (Homo sapiens) (UniProt P33261); test: LTEA_HepaRG_CYP2C19: Life Technologies and Expression Analysis (LTEA) Assay for CYP2C19 using HepaRG (AID 2283482)
Method in brief: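 Human HepaRG liver cells received test chemicals for 48 h (highest 100 uM, half-log dilutions in 0.5% DMSO). CYP2C19 mRNA induction or loss is read by multiplexed qRT-PCR and fitted in both directions versus vehicle.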

CYP2C8 (gene 1558) = test: LTEA_HepaRG_CYP2C8: Life Technologies and Expression Analysis (LTEA) Assay for CYP2C8 using HepaRG (AID 2283483)
Method in brief: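 CYP2C8 expression measured by TaqMan qRT-PCR and normalized to three housekeeping genes. HepaRG cultures were treated for 48 h with an eight-point half-log series topping at 100 uM, vehicle 0.5% DMSO, duplicates; fitted both directions against DMSO.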

CYP2C9 (gene 1559) = test: LTEA_HepaRG_CYP2C9: Life Technologies and Expression Analysis (LTEA) Assay for CYP2C9 using HepaRG (AID 2283484)
Method in brief: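 CYP2C9 transcript level, quantified by TaqMan qRT-PCR against three housekeeping genes, was fitted bidirectionally relative to 0.5% DMSO. HepaRG cultures were treated 48 h, in duplicate, at eight half-log concentrations topping at 100 uM.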

CYP2E1 (gene 1571) = test: LTEA_HepaRG_CYP2E1: Life Technologies and Expression Analysis (LTEA) Assay for CYP2E1 using HepaRG (AID 2283485)
Method in brief: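 Assay uses 48 h exposure of HepaRG hepatic cells, eight concentrations to 100 uM. Expression of CYP2E1 is quantified by TaqMan qRT-PCR with ACTB, GAPDH and POLR2A normalization; curves fitted in both directions relative to vehicle.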

CYP4A11 (gene 1579) = test: LTEA_HepaRG_CYP4A11: Life Technologies and Expression Analysis (LTEA) Assay for CYP4A11 using HepaRG (AID 2283486)
Method in brief: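 Readout is CYP4A11 mRNA induction or suppression (qRT-PCR, ACTB/GAPDH/POLR2A normalization) in human HepaRG cells after 48 h chemical treatment, concentrations to 100 uM in 0.5% DMSO, fitted bidirectionally against vehicle.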

[5] = read-out: Cytochrome P450 3A4 (Homo sapiens) (UniProt P08684); test: LTEA_HepaRG_CYP3A4: Life Technologies and Expression Analysis (LTEA) Assay for CYP3A4 using HepaRG (AID 2283487)
Method in brief: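 CYP3A4 transcript measured by TaqMan qRT-PCR and normalized to three housekeeping genes after 48 h chemical exposure of human HepaRG cells. Top concentration 100 uM, half-log steps, 0.5% DMSO vehicle; gain or loss fitted against DMSO baseline.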

[6] = read-out: DNA damage-inducible transcript 3 (DDIT3), DDIT3 (gene 1649); test: LTEA_HepaRG_DDIT3: Life Technologies and Expression Analysis (LTEA) Assay for DNA damage-inducible transcript 3 (DDIT3) using HepaRG (AID 2283488)
Method in brief: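 Eight-point concentration-response (100 uM highest, half-log dilutions) in HepaRG, 48 h, duplicate wells. Endpoint: qRT-PCR mRNA, normalized (ACTB, GAPDH, POLR2A), bidirectional fitting with DMSO as baseline.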

[7] = read-out: Pro-epidermal growth factor (Homo sapiens) (UniProt P01133); test: LTEA_HepaRG_EGF: Life Technologies and Expression Analysis (LTEA) Assay for Epidermal growth factor (EGF) using HepaRG (AID 2283489)
Method in brief: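 EGF expression changes in human HepaRG cells are scored by bidirectional fitting relative to 0.5% DMSO controls. Chemicals are tested at eight half-log concentrations up to 100 uM for 48 h in serum-free induction medium.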

[8] = read-out: Early growth response protein 1 (EGR1) transcription factor, EGR1 (gene 1958); test: LTEA_HepaRG_EGR1: Life Technologies and Expression Analysis (LTEA) Assay for Early growth response protein 1 (EGR1) transcription factor using HepaRG (AID 2283490)
Method in brief: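 EGR1 transcript levels quantified by qRT-PCR (Fluidigm arrays) against three housekeeping genes after 48 h chemical exposure of HepaRG cells. Eight-point half-log series topping at 100 uM, 0.5% DMSO vehicle, analyzed for gain or loss.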

[9] = read-out: Ezrin (EZR), EZR (gene 7430); test: LTEA_HepaRG_EZR: Life Technologies and Expression Analysis (LTEA) Assay for Ezrin (EZR) using HepaRG (AID 2283491)
Method in brief: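 HepaRG, 48 h chemical exposure, 8-pt half-log series from 100 uM, 0.5% DMSO vehicle, duplicates. Read-out: EZR mRNA by TaqMan qRT-PCR (Fluidigm array), housekeeping-normalized; bidirectional curve fit vs DMSO baseline.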

[10] = read-out: Cytochrome P450 3A7 (Homo sapiens) (UniProt P24462); test: LTEA_HepaRG_CYP3A7: Life Technologies and Expression Analysis (LTEA) Assay for CYP3A7 using HepaRG (AID 2283492)
Method in brief: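 Cells were thawed, plated, cultured 48 h, then treated for a further 48 h with chemicals (eight-point half-log series from 100 uM, 0.5% DMSO). RNA was isolated and CYP3A7 expression quantified by qRT-PCR normalised to ACTB, GAPDH and POLR2A.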

CYP3A5 (gene 1577) = test: LTEA_HepaRG_CYP3A5: Life Technologies and Expression Analysis (LTEA) Assay for CYP3A5 using HepaRG (AID 2283493)
Method in brief: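 Readout was CYP3A5 mRNA by qRT-PCR. HepaRG cultures were exposed for 48 h in serum-free induction medium to chemicals at up to 100 uM, and responses were fitted in both directions relative to DMSO vehicle.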

[11] = read-out: Fatty Acid-Binding Protein 1 (FABP1), FABP1 (gene 2168); test: LTEA_HepaRG_FABP1: Life Technologies and Expression Analysis (LTEA) Assay for Fatty Acid-Binding Protein 1 (FABP1) using HepaRG (AID 2283494)
Method in brief: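 FABP1 expression by TaqMan qRT-PCR, normalised to three housekeeping genes, in HepaRG cells after 48 h chemical treatment. Eight-point half-log series topping at 100 uM in 0.5% DMSO, duplicates; gain or loss fitted relative to vehicle.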

[12] = read-out: Cytochrome P450 4A22 (Homo sapiens) (UniProt Q5TCH4); test: LTEA_HepaRG_CYP4A22: Life Technologies and Expression Analysis (LTEA) Assay for Cytochrome P450 4A22 (CYP4A22) using HepaRG (AID 2283495)
Method in brief: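 Cryopreserved HepaRG cells, plated and cultured 48 h, then switched to serum-free induction medium and treated 48 h (duplicates, up to 100 uM, half-log steps, 0.5% DMSO). Expression change of CYP4A22 was fitted bidirectionally against vehicle.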

[13] = read-out: Cytochrome P450 7A1 (Homo sapiens) (UniProt P22680); test: LTEA_HepaRG_CYP7A1: Life Technologies and Expression Analysis (LTEA) Assay for Cytochrome P450 7A1 (CYP7A1) using HepaRG (AID 2283496)
Method in brief: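 Using 0.5% DMSO as vehicle and baseline, chemicals were tested in duplicate over an 8-point range from 100 uM on HepaRG cells for 48 h; qRT-PCR signals were normalised to ACTB, GAPDH and POLR2A.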

[14] = read-out: Cytochrome P450 (CYP2B6), CYP2B6 (gene 1555); test: LTEA_HepaRG_CYP2B6: Life Technologies and Expression Analysis (LTEA) Assay for Cytochrome P450 (CYP2B6) using HepaRG (AID 2283481)
Method in brief: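 Using 48 h treatment of HepaRG cells in serum-free induction medium, concentrations spanned half-log steps from 100 uM in 0.5% DMSO vehicle. CYP2B6 mRNA induction or loss is scored by qRT-PCR against DMSO.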

Cytochrome P450 2C19 (Homo sapiens), sequence (P33261 whole entry, looked up): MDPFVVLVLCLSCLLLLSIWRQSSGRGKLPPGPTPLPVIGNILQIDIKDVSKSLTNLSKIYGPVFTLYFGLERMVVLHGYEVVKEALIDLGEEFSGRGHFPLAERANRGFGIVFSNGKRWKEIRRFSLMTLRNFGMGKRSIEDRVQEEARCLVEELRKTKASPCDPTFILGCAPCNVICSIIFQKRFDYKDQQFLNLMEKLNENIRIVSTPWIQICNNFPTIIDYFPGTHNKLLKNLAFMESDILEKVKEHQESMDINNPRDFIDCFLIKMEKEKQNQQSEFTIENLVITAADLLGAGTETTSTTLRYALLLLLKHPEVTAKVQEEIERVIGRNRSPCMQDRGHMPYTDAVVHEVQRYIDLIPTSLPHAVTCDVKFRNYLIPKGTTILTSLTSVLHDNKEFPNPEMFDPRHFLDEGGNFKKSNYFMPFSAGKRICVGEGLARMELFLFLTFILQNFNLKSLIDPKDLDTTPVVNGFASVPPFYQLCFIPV
Cytochrome P450 3A4 (Homo sapiens), sequence (P08684 whole entry, looked up): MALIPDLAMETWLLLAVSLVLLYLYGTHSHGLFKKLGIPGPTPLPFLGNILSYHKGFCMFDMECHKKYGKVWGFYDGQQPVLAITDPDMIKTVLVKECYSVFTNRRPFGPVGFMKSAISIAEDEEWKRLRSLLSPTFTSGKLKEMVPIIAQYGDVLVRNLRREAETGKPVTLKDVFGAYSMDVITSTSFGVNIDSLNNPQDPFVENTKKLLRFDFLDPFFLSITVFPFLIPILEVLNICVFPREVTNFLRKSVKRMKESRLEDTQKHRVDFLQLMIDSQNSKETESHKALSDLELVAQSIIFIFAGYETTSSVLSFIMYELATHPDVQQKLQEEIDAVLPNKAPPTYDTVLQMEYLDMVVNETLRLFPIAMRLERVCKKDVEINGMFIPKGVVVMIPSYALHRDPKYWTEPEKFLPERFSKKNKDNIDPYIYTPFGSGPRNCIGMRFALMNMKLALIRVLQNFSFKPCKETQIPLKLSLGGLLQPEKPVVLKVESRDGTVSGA
Cytochrome P450 3A7 (Homo sapiens), sequence (P24462 whole entry, looked up): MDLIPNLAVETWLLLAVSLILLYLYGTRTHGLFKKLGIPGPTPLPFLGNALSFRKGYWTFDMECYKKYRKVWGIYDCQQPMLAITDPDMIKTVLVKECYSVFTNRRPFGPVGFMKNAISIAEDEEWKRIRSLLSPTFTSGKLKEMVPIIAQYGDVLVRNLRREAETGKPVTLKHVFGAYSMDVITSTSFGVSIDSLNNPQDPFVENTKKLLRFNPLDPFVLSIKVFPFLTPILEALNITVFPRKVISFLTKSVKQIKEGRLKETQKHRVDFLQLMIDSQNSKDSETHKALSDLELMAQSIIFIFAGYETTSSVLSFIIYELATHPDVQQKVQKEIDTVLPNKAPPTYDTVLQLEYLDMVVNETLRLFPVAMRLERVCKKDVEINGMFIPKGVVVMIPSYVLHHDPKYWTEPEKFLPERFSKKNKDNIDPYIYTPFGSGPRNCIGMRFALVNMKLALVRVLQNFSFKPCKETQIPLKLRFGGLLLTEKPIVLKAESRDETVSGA

O=P(OC(CCl)CCl)(OC(CCl)CCl)OC(CCl)CCl
outcome (Caspase-3 (Homo sapiens)): inactive
outcome [1]: inactive
AC50 [2]: 80 µM (active)
AC50 [3]: 0.209 µM (active)
AC50 [4]: 84.9 µM (active)
AC50 (CYP2C8 (gene 1558)): 89.6 µM (active)
AC50 (CYP2C9 (gene 1559)): 76.3 µM (active)
AC50 (CYP2E1 (gene 1571)): 56 µM (active)
AC50 (CYP4A11 (gene 1579)): 67.8 µM (active)
AC50 [5]: 88.5 µM (active)
AC50 [6]: 79.1 µM (active)
AC50 [7]: 88.8 µM (active)
AC50 [8]: 91.6 µM (active)
AC50 [9]: 89.1 µM (active)
AC50 [10]: 9.92 µM (active)
outcome (CYP3A5 (gene 1577)): inactive
AC50 [11]: 72.9 µM (active)
AC50 [12]: 79 µM (active)
AC50 [13]: 76.9 µM (active)

COc1cccc(-c2ccc(/C=C\CN3CCCCCC3)cc2Cl)c1
outcome (Caspase-3 (Homo sapiens)): inactive
outcome [1]: inactive
AC50 [2]: 69.9 µM (active)
AC50 [14]: 77.3 µM (active)
AC50 [4]: 74.9 µM (active)
AC50 (CYP2C8 (gene 1558)): 74.1 µM (active)
AC50 (CYP2C9 (gene 1559)): 70.8 µM (active)
AC50 (CYP2E1 (gene 1571)): 61.8 µM (active)
AC50 (CYP4A11 (gene 1579)): 85.4 µM (active)
AC50 [5]: 76.3 µM (active)
AC50 [6]: 79.4 µM (active)
outcome [7]: inactive
AC50 [8]: 72.7 µM (active)
AC50 [9]: 45.2 µM (active)
AC50 [10]: 81.9 µM (active)
AC50 (CYP3A5 (gene 1577)): 8.98 µM (active)
AC50 [11]: 84.1 µM (active)
AC50 [12]: 84.4 µM (active)
AC50 [13]: 69.2 µM (active)

CCCCCCCCCCCCCCCO
outcome (Caspase-3 (Homo sapiens)): inactive
outcome [1]: inactive
outcome [2]: inactive
outcome [14]: inactive
outcome [4]: inactive
outcome (CYP2C8 (gene 1558)): inactive
outcome (CYP2C9 (gene 1559)): inactive
outcome (CYP2E1 (gene 1571)): inactive
outcome (CYP4A11 (gene 1579)): inactive
outcome [5]: inactive
outcome [6]: inactive
outcome [7]: inactive
outcome [8]: inactive
outcome [9]: inactive
outcome [10]: inactive
outcome (CYP3A5 (gene 1577)): inactive
outcome [11]: inactive
outcome [12]: inactive
outcome [13]: inactive

CC(=O)OCCC(C)C
outcome (Caspase-3 (Homo sapiens)): inactive
outcome [1]: inactive
outcome [2]: inactive
outcome [14]: inactive
outcome [4]: inactive
outcome (CYP2C8 (gene 1558)): inactive
outcome (CYP2C9 (gene 1559)): inactive
outcome (CYP2E1 (gene 1571)): inactive
outcome (CYP4A11 (gene 1579)): inactive
outcome [5]: inactive
outcome [6]: inactive
outcome [7]: inactive
outcome [8]: inactive
outcome [9]: inactive
outcome [10]: inactive
outcome (CYP3A5 (gene 1577)): inactive
outcome [11]: inactive
outcome [12]: inactive
outcome [13]: inactive

CC(O)CN(CCN(CC(C)O)CC(C)O)CC(C)O (centres undefined)
outcome (Caspase-3 (Homo sapiens)): inactive
outcome [1]: inactive
AC50 [2]: 50 µM (active)
outcome [14]: inactive
outcome [4]: inactive
AC50 (CYP2C8 (gene 1558)): 12.6 µM (active)
outcome (CYP2C9 (gene 1559)): inactive
outcome (CYP2E1 (gene 1571)): inactive
AC50 (CYP4A11 (gene 1579)): 12.8 µM (active)
outcome [5]: inactive
outcome [6]: inactive
outcome [7]: inactive
AC50 [8]: 12.6 µM (active)
outcome [9]: inactive
outcome [10]: inactive
AC50 (CYP3A5 (gene 1577)): 12.4 µM (active)
outcome [11]: inactive
outcome [12]: inactive
outcome [13]: inactive

Nc1nc2ncc(CNc3ccc(C(=O)N[C@@H](CCC(=O)O)C(=O)O)cc3)nc2c(=O)[nH]1
outcome (Caspase-3 (Homo sapiens)): inactive
outcome [1]: inactive
outcome [2]: inactive
outcome [14]: inactive
outcome [4]: inactive
outcome (CYP2C8 (gene 1558)): inactive
outcome (CYP2C9 (gene 1559)): inactive
outcome (CYP2E1 (gene 1571)): inactive
outcome (CYP4A11 (gene 1579)): inactive
outcome [5]: inactive
outcome [6]: inactive
outcome [7]: inactive
outcome [8]: inactive
outcome [9]: inactive
outcome [10]: inactive
outcome (CYP3A5 (gene 1577)): inactive
outcome [11]: inactive
outcome [12]: inactive
outcome [13]: inactive
